Laboratory results as given in PubChem BioAssay AID2156 (Johns Hopkins Ion Channel Center, 2009).
Hit rate of the full screen: of about 310,000 compounds, about 3,400 (1.1%) were called active. The sample holds actives, similar compounds and a random draw of the others, so the mix is not that of the screen.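 How the source made its calls: active means fluorescence ratio B-score at most minus 3 library SDs, with starting brightness B-score within 2 library SDs (cut at about -5.5 in these data); inactive means the rest, inconclusive results apart.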 Square brackets hold non-standard residues; d marks the D form. Peptide text beside a SMILES is read from it. * marks the point of attachment. ξ: configuration not given here. Cbz = O=C(OCc1ccccc1)*; ξL = CC(C)CC(N)C(=O)O; Bz = O=C(c1ccccc1)*; ξP = O=C(O)C1CCCN1

molecular target: Potassium voltage-gated channel subfamily KQT member 2 (Rattus norvegicus) (UniProt O88943); experiment: rat KCNQ2 potassium channel inhibitors, primary screen, cell-based, CHO-K1, FluxOR thallium flux, B-score (AID 2156); conditions: 20 min, at 10 µM; active compounds read low
Sequence (O88943 whole entry, looked up): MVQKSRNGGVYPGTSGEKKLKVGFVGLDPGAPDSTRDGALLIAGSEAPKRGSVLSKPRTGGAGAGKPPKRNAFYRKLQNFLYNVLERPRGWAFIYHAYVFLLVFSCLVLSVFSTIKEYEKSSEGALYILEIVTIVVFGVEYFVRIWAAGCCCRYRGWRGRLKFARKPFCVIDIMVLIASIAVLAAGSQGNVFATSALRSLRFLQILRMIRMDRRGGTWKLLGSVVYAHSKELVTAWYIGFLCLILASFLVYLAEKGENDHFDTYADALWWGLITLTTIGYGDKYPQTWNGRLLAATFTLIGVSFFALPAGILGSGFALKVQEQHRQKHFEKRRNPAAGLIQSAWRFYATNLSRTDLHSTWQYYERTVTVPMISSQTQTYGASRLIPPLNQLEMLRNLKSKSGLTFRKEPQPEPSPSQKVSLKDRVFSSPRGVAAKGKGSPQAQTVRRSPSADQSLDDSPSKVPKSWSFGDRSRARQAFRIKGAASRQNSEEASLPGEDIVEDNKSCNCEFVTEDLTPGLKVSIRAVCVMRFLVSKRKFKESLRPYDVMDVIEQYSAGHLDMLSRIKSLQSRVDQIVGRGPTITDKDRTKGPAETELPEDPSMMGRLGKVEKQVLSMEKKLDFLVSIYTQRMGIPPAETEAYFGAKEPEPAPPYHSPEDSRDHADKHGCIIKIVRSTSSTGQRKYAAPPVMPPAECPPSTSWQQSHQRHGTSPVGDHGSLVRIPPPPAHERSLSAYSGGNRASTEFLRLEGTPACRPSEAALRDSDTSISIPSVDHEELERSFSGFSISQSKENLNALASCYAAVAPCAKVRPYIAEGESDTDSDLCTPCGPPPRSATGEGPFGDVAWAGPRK

B-score, active:
CCOC(=O)C(C)Sc1nc2ccccc2c(=O)n1CC1CCCCC1 (stereo not given) -10.1, O=C(Cc1ccccc1)n1nc(-c2ccccc2)nc1NCc1ccco1 -5.57, Cc1onc(-c2ccccc2Cl)c1C(=O)NCCn1ccc2ccccc21 -5.59, COc1ccccc1NC(=O)[C@H](COCc1ccccc1)NC(=O)OC(C)(C)C -6.32, Cn1c2ccccc2c2c(C(=O)N3CCN(c4ccc(F)cc4)CC3)cn(C3CCCC3)c(=O)c21 -5.96, COc1ccc(OC)c(/C(C)=N\NC(=O)c2cc3cc(Cl)ccc3n2C)c1 -8.07, O=C(c1cc(C(=O)N2CCN(c3ccc(F)cc3)CC2)cc([N+](=O)[O-])c1)N1CCN(c2ccc(F)cc2)CC1 -5.93, CCOC(=O)CSc1nc2c(sc(=S)n2CCc2ccccc2)c(=O)n1Cc1ccco1 -5.6, Cc1ccc(C2=N/C(=C\c3ccc(OS(=O)(=O)c4ccc(C)cc4)cc3)C(=O)O2)cc1 -7.24, CC(c1ccco1)N(C(=O)Nc1ccccc1)C1CCCCC1 (stereo not given) -5.91, CN1CCc2ccccc2C1Cc1ccccc1NC(=O)c1sc2ccccc2c1Cl (stereo not given) -6.56, CCc1ccc(-c2nn(-c3ccccc3)cc2CSC(=N)N)cc1 -12.4, COc1ccc(C(=O)NC2CCCc3c2cnn3-c2cccc(C)c2C)c(OC)n1 (stereo not given) -6.25, Cc1ccccc1OCC(=O)NCC(=O)OCC(=O)c1ccc2ccccc2c1 -5.95, CCOc1ccc(C(CC(=O)O)NC(=O)COc2ccccc2)cc1 (stereo not given) -5.97, CCOC(=O)N1CCC(N(CCOC)C(=O)Nc2ccc(C)c(C)c2)CC1 -7.75, FC(F)(F)c1cccc(-c2cc3ccccc3nc2N2CCCC2)c1 -6.95, O=[N+]([O-])c1cccc(Nc2c3ccccc3nc3ccccc23)c1 -5.7, COc1ccc(-c2[nH]nc(-c3ccccc3)c2-c2nc3ccccc3[nH]2)cc1 -7.31

B-score, inactive:
O=C(CCCN1C(=O)/C(=C/c2ccco2)SC1=S)Nc1ccccc1 -0.39, CCOc1ccc(NS(=O)(=O)c2ccc(C(=O)NC3CCN(Cc4ccccc4)CC3)cc2)cc1, Cc1ccc(S(=O)(=O)N2CCN(C(=O)Cc3sc(C)nc3-c3ccc(F)cc3)CC2)c(C)c1 -0.7, CCc1ccc(C(=O)NC(=S)Nc2ccccc2N2CCOCC2)cc1 -5.43, Cc1cc(C(=O)NC2CCCc3c2cnn3-c2cccc(C)c2C)c(C)o1 (stereo not given) -2.79, CCCCn1c(N)c(N(CCOC)C(=O)c2cccc(S(=O)(=O)N(C)c3ccccc3)c2)c(=O)[nH]c1=O -0.06, N#CC1(NC(=O)COC(=O)CSc2ccc(F)cc2)CCCCC1, CCOC(=O)CC1(NC(=O)c2cc(COc3cncc(Cl)c3)on2)CCCCC1 -1.68, C=CCOc1ccc(/C=C/C(=O)OC(C)C(=O)Nc2ccc(NC(C)=O)cc2)cc1 (stereo not given), CC1CCN(C(=O)c2ccc3c(c2)NC(=O)CN3)CC1 -0.25, O=C(/C=C/c1ccccc1)N/C(=C/c1ccccc1)C(=O)Nc1ccccc1O -0.61, CSCc1cc(N2CCOCC2)nc(SCc2ccc(Cl)cc2Cl)n1 -0.52, CSc1ccccc1NC(=O)c1cnc2sc(C)cn2c1=O, CCc1ccc2c(c1)C(c1ccc([N+](=O)[O-])cc1)=NNC(c1ccccc1)=N2 -0.01, COc1ccc(C(CNC(=O)c2cccc(S(=O)(=O)Nc3ccccc3Cl)c2)N2CCOCC2)cc1 (stereo not given), CCOc1ccc(NC(=O)c2ccc(NC(=O)CN3C(=O)C(=O)N(CC(C)C)C3=O)cc2)cc1, COc1ccc(CCNC(=S)N2CCN(S(=O)(=O)c3ccc(F)cc3)CC2)cc1 -0.54, O=C(CN1CCN(c2ccc(O)cc2)CC1)NC1CCCc2ccccc21 (stereo not given) -0.25, CSc1ccc(S(=O)(=O)NCC(=O)OCC(=O)NC2(C#N)CCCCC2)cc1[N+](=O)[O-], COc1cc(C(=O)OCC(=O)N(CC(C)C)C2CCS(=O)(=O)C2)ccc1OCC(C)C (stereo not given), CCCCN(C)CCCNC(=O)c1cc(-c2cccs2)nc2ccccc12, Cc1sc2nc(SCC(N)=O)n(C)c(=O)c2c1C -0.14, CC(C)CC(NC(=O)C1CCCN1C(=O)[C@@H](C)NC(=O)OCc1ccccc1)C(=O)NCC(N)=O (stereo not given in full) (Cbz-[dA][ξP][ξL]G-NH2), CNS(=O)(=O)c1cccc(C(=O)NCC2CCCCC2)c1, Cc1ccc(NC(=O)CSCC(=O)Nc2sccc2C#N)cc1 -0.08, CCC(CC)c1nnc(NC(=O)C2=COCCO2)s1 -0.29, Cc1ccccc1NC(=O)Nc1ccccc1N1CCCCC1, Cc1ccc2nnn(Cc3cccc(C(C)(C)C)c3O)c2c1 -2.09, CCOC(=O)c1c(NC(=O)CN2C(=O)NC3(CCC(C)CC3)C2=O)sc(C)c1CC (stereo not given), CCOC(=O)c1sc(=S)n2c1[nH]c(=O)c1ccc(C(=O)OC)cc12, Cc1ccc(C(C)C)cc1OCCN1CCCC1, Cc1ccc2cc(CCNC(=O)c3c(-c4ccccc4Cl)noc3C)c(=O)[nH]c2c1 -1.13, Cc1ccc(C(=O)CSc2ccccc2C(=O)O)cc1, Cc1ccc(S(=O)(=O)N2CCC(C(=O)NCCC3=CCCCC3)CC2)cc1C, CC(C)Nc1nnc(SCC(=O)/C=C2\N(C)c3ccccc3C2(C)C)s1, Cc1ccc(S(=O)(=O)N(C)C)cc1NC(=O)C1Cc2ccccc2CN1C(=O)c1ccco1 (stereo not given) -0.13, Cc1cc(Nc2ccc(Br)cc2)nc2ccccc12, CCC(O)C1CCN(Cc2cn(-c3ccc(OC)cc3)nc2-c2cccc(F)c2)CC1 (stereo not given), COCCN(C(=O)COC(=O)Cc1cccc(OC)c1)c1c(N)n(Cc2ccccc2)c(=O)[nH]c1=O, COc1cc(/C=C/C(=O)N2CCc3ccccc3C2)cc(OC)c1OC, O=C(c1ccccc1)c1cc(-c2ccccn2)c(N2CCOCC2)s1 -0.1, CN(/N=C/c1ccccc1)C(=S)c1ccccc1, CCCNC(=O)c1ccc(N2CCC3(CC2)CC(c2cccc(Br)c2)=NO3)c(NC(=O)c2ccco2)c1 -0.15, O=C(NC(Cc1ccccc1)C(=O)N1CCCC1C(=O)O)c1ccccc1 (stereo not drawn) (Bz-Phe-Pro-OH; configuration not given here) -0.06, Cc1ccc(S(=O)(=O)N2CCN(C(=O)c3ccc(-n4cncn4)c([N+](=O)[O-])c3)CC2)cc1 -0.29, COc1cc(NC(=O)CSC(=S)N2CCCC2)c(OC)cc1Cl, CCCC(=O)Nc1ccc(Cl)c(NC(=O)c2ccc(Br)o2)c1, COc1cc(N)c(Cl)cc1C(=O)OCC(=O)c1ccc2c(c1)NC(=O)CO2, O=C(N/N=C/c1cc(Br)c(O)c([N+](=O)[O-])c1)C(O)(c1ccccc1)c1ccccc1, Cc1ccc(-c2nnc(C)c(N3CC(C)OC(C)C3)n2)cc1 (stereo not given) -0.19, CCCn1c(SCC(=O)Nc2cccc(C(=O)OCC)c2)nnc1-c1ccoc1C -0.31, COC(=O)c1ccc(N2CCOCC2)c(NC(=O)c2ccc(Br)o2)c1, Cc1ccc(NC(=O)C2CCCN2C(=O)OCc2ccccc2)cc1C (stereo not given), CC1CCN(c2ccc(-c3ccc(NC(=O)c4ccco4)cc3)nn2)CC1, Cc1ccc(S(=O)(=O)N(C)C)cc1NC(=O)COC(=O)c1c(C)noc1C -0.34, FC(F)(F)c1ccc2c3n(nc2c1)CCN=C3c1ccc(Cl)cc1, O=C(NCC(c1ccco1)N1CCc2ccccc2C1)c1ccccc1Cl (stereo not given) -1.22, CCN(CC(=O)Nc1cc(Cl)ccc1C)C(=O)CN1C(=O)NC2(CCCC2)C1=O -0.62, CCN(C(=O)CSc1nnnn1-c1ccccc1OC)C1CCS(=O)(=O)C1 (stereo not given) -0.06, c1ccc(-c2nnc(SCc3nc4ccccc4[nH]3)o2)cc1, O=C(Nc1ccon1)c1sc2ccccc2c1Cl -0.39, C=CCn1c(SCC(=O)NCC2CCCO2)nc2sc(C)c(C)c2c1=O (stereo not given), COc1ccc(-c2nnc(SCC(=O)Nc3cccnc3Cl)n2C)cc1, CCOc1cc(N2CCOCC2)c(OCC)cc1NC(=O)COc1cccc2cccnc12 -3.14, Cc1ccc(Cl)c(OCC(=O)N2CCc3ccccc3C2)c1 -3.66, CCCCN(C(=O)c1ccc(C)o1)c1c(N)n(CCCC)c(=O)[nH]c1=O, Nc1cccnc1Sc1ccccc1, COc1ccc(C(=O)CN2C(=O)NC3(CCc4ccccc43)C2=O)c(OC)c1 (stereo not given), O=C(NCCCN1CCCC1=O)c1cccc(S(=O)(=O)NCc2ccccc2)c1 -0.85, CCc1nc(SCC(=O)NNC(=O)c2ccc(C)cc2)c2ccccc2n1 -1.77, CC(=O)CC[C@@H](C)O[C@@H]1OC(C)[C@H](O)CC1O (stereo not given in full) -0.8, COc1cccc(N2CC(NS(=O)(=O)c3cccs3)CC2=O)c1 (stereo not given), CN(Cc1ccccc1)C(=O)CCc1ccccc1 -0.03, CC(C)N(Cc1nnc(-c2ccc(Cl)cc2)o1)C(=O)C1=COCCO1 -1.82, COc1ccc(NS(=O)(=O)c2ccc(C)c(C(=O)N(C)Cc3ccc(OC)cc3OC)c2)cc1, CCN(Cc1ccccc1)S(=O)(=O)c1cc2c3c(c1)CCN3C(=O)CC2 -0.41
